Arbovirus anti: blocks arbovirus infection. arbovirus infection cell-based antiviral screen. inhibition, % at 10 µM. 0.37% of 200,000 active. AID 1251; in the data active means inhibition above about 30%
ROMK mod: modulates human ROMK potassium channel activity; B-score at 10 µM; Tet-inducible ROMK, thallium flux fluorescence; actives lie on both sides; 2% of 130,000 active; P48048;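 active means signal ratio slope over the read window, or its plate-corrected B-score, at least 3 SD from the plate mean, either direction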;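 further: B-score of the F/F0 ratio slope over 7 to 12 s after thallium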
Target sequence (P48048 whole entry, looked up): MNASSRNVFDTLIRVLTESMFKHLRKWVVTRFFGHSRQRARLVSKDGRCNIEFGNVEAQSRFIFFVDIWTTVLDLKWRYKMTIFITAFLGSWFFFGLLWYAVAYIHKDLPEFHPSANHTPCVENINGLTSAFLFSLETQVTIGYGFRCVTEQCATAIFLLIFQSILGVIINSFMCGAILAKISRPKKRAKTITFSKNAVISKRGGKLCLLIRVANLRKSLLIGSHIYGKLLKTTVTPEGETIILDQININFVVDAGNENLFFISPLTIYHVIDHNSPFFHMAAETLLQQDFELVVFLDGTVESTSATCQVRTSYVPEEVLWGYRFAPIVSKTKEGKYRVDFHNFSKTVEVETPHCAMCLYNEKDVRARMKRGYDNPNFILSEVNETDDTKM
HMGR II inh: inhibitors of class II HMG-CoA reductase from Enterococcus faecalis | inhibition, % at 10 µM | purified E. faecalis HMGR, NADPH absorbance 340 nm kinetic | 0.41% of 190,000 active | AID 1066;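 active means inhibition above a set limit, the median over all tested compounds plus 3 SD, cut at about 9.5% in these data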;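 further: enzyme runs in reverse so mevalonate oxidation gives rising NADPH absorbance; 0% = complete reaction with DMSO and 100% = background rate lacking mevalonate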
m-calpain inh: inhibitors of pig calpain II; purified calpain II, fluorogenic peptide substrate, 30 min; inhibition, % at 16 µM; 0.37% of 220,000 active; AID 1236;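 active means inhibition above about 50%, limit read from the data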
HSV augment: increases HSV replication in cells | HSV replication augmentation in cells, fold increase | maximum fold increase | 0.005% of 220,000 active; in the data active means maximum fold increase above about 1.5; tested in PC3 cells
Starred values were filed as active, the others as inactive; i = inactive; ? = inconclusive; nt = no result shown. Compounds with a hit are over-represented: about 2.1% of the library has one in this group of screens.

SMILES	Arbovirus anti	ROMK mod	HMGR II inh	m-calpain inh	HSV augment
CCOC(=O)c1cnc(-n2nc(C)cc2C)nc1Nc1ccccc1OC	5	nt	5	-21	i
O=C(NCCc1csc(-c2cccnc2)n1)c1ccc(Br)o1	2	nt	-3	99*	i
COc1ccccc1-c1nnc(Nc2nc3c(OC)cccc3s2)o1	-20	2.4*	-8	-200	i
CCOC(=O)c1ccc2nc(NC(=O)c3ccco3)sc2c1	4	nt	-3	16	nt
CC(=O)C1=C(O)C(=O)N(C)C1c1ccccc1F (configuration not stated)	9	0.67	16*	13	i
Cc1c(O)ccc(C(=O)CN2C(=O)c3ccccc3C2=O)c1O	7	nt	-4	78*	i
CCn1c(CNc2ccc(Cl)cc2)nnc1SCC(=O)OC1CCCCC1	4	-4.2*	9	9	i
O=C(/C=C/c1ccc(N2CCC(c3ccccc3)=N2)cc1)c1ccccc1	-13	-4.4*	-1	-28	?
CCOc1ccc(Nc2cc(C)nc(-n3nc(C)cc3C)n2)cc1	-1	2.7*	-1	20	i
COc1ccc(NC(=O)CN2CCN(c3ccc(F)cc3)CC2)cc1Cl	3	nt	-2	5	i
COc1cc2[nH]c(=O)n(CCC(=O)NCCCN3CCN(c4ccccc4F)CC3)c(=O)c2cc1OC	3	-0.17	1	-25	i
CC(C)NCCCCOc1ccc(Br)cc1Cl	-33	-1.6	0	-2	i
CC(=O)N/N=C/c1cc(C(C)C)cc(/C=N/NC(C)=O)c1O	-21	-3.3*	-1	i	?
COc1cccc(CN2CCN(C3CCN(c4ccccc4C)CC3)CC2CCO)c1 (configuration not stated)	-6	-0.39	11*	-14	i
CCCCC(=O)Nc1ccc(C(=O)c2ccccc2)cc1	-10	-0.77	-2	53*	i
Cn1c(CO)cnc1SCc1ccc(F)cc1	6	0.24	15*	9	i
CC(C)[C@H](NC(=O)[C@H](CCCN=C(N)N)NC(=O)NC(Cc1ccccc1)C(=O)O)C(=O)NC(C=O)CCCN=C(N)N (some centres not stated)	12	nt	-4	51*	i
CCOC(=O)Nc1nn(-c2ccc(C)cc2)c(=O)c(C#N)c1C	-2	-0.41	-5	-15	i
COC(=O)Nc1nc(-c2ccccc2)c(C(=O)c2ccc(Cl)cc2)s1	-22	2	-7	18	i
Nc1n[nH]c(N)c1N=Nc1ccccc1	-3	2	-10	0	i
COc1ccc(-n2c(Cc3cccn3C)nnc2SCC(=O)Nc2cccc(Cl)c2)cc1	36*	nt	2	-19	i
N#C/C(=C\c1ccc(O)c([N+](=O)[O-])c1)C(=O)NCc1ccccc1	2	1.6	-8	16	i
CC1=CC(C)(C)N(C(=O)c2ccccc2)c2ccc(C)cc21	-4	nt	2	10	nt
O=c1oc(-c2cc3ccccc3o2)nc2sc3c(c12)CCCC3	78*	-0.66	-5	-369	i
COc1cccc(C2=CC(c3ccc(C)cc3)n3ncnc3N2)c1 (configuration not stated)	66*	-1.1	0	-220	?
SMILES	Arbovirus anti	ROMK mod	HMGR II inh	m-calpain inh	HSV augment
CSCCC(NS(=O)(=O)c1ccc(C)c(C(=O)O)c1)C(=O)O (configuration not stated)	11	0.58	-1	4	i
Cc1ccccc1Nc1nnc(SCc2nc3ccccc3c(=O)[nH]2)s1	-11	0.62	14*	5	i
O=C(O)C1CCCCC1C(=O)Nc1nc(-c2ccc(Cl)s2)cs1 (configuration not stated)	38*	-0.49	-7	-32	i
O=C(NC(=S)N1CCCCCC1)c1ccc(Cl)cc1Cl	0	7.1*	-3	25	i
C=Cc1ccc(CSc2cc(C)nc3nc(C)nn23)cc1	nt	-0.024	nt	-24	i
O=C1CCCC2=C1C(c1ccccc1)CC(=O)N2c1ccc(F)cc1F (configuration not stated)	18	0.89	12*	-18	i
Cc1ccc2c(c1)C1C=CCC1C(C(=O)O)N2 (configuration not stated)	5	1.2	3	-22	i
COc1ccc(N2C(=O)[C@@H]3[C@H](C2=O)[C@H]2c4ccccc4C=CN2[C@@H]3C(C)=O)cc1	-9	-3.6*	5	-20	i
COc1ccc2c(c1)c(=O)c(C(=O)c1ccccc1)cn2Cc1ccc(C)cc1	-16	0.13	14*	-2	i
COc1ccc(-n2c3c(cc(C(=O)N4CCCCC4)c2=O)C(=O)CC(C)(C)C3)cc1	2	0.0094	-4	-35	i
CN(CC(=O)Nc1ccccc1C(F)(F)F)C(=O)COc1cccnc1[N+](=O)[O-]	13	1	-3	-12	i
CCCN1CCN(C(=S)Nc2ccc([N+](=O)[O-])cc2)CC1	4	nt	-2	5	i
CCC(=O)NNC(=S)NC(=O)c1ccc(C)cc1	-9	1.2	4	-13	i
O=[N+]([O-])/C(=C\Nc1ccccc1Cl)S(=O)(=O)c1ccccc1	5	nt	18*	-6	i
CC(=O)Nc1ccc(S(=O)(=O)NNC(=O)c2cccc(Cl)c2)cc1	12	0.31	2	23	i
O=C(CCn1c(=O)sc2ccccc21)NCCCn1ccnc1	30*	nt	-2	-9	i
Cc1cc(C)c(C(=O)Nc2ccc(Br)c(C(F)(F)F)c2)c(C)c1	-29	-0.0077	1	26	i
CC(=O)NC(Cc1ccccc1C)C(=O)NC1CCN(C(=O)c2cccc(C)c2)CC1 (configuration not stated)	1	1.5	0	-3	i
O=C(NC(=S)Nc1cccnc1)c1cc2ccccc2o1	-1	3.5*	-2	1	nt
CCN(CC)S(=O)(=O)c1ccc2oc(C(=O)NCc3ccc(C)cc3)c(C)c2c1	-11	0.068	-5	63*	i
Cc1cc(C)c2cc(CN(Cc3cccnc3)C(=O)c3ccc(F)cc3)c(Cl)nc2c1	91*	nt	-5	15	i
Cc1nn(C)c(Sc2ccccn2)c1[N+](=O)[O-]	nt	-0.77	nt	3	i
Cc1cc(C(=O)O)ccc1-c1ccc(/C=C2\NC(=O)N(Cc3ccccc3Cl)C2=O)o1	14	-0.26	-5	-81	i
COc1ccc(/C(N)=N/OC(=O)Cc2ccccc2[N+](=O)[O-])cc1	-4	0.4	4	57*	i
CC(C)CCn1c(=O)c2ccccc2n2c(CN3C(=O)NC4(CCC(C)CC4)C3=O)nnc12 (configuration not stated)	-16	4*	-5	-9	i
O=C1CN(C(=O)c2cc3ccccc3oc2=O)C(c2ccc(F)cc2)c2cc(Br)ccc2N1 (configuration not stated)	-3	0.023	2	-64	nt
O=C(CNc1cccc(S(=O)(=O)N2CCOCC2)c1)N1CCc2ccccc21	nt	nt	nt	3	i
CN1C/C(=C/c2cccnc2)C(=O)/C(=C/c2cccnc2)C1	-1	-3.5*	-4	3	i

Source: PubChem BioAssay (several laboratories)
